Measured values reported in PubChem BioAssay AID1851 (National Center for Advancing Translational Sciences (NCATS), 2009).
Screen size: about 16,000 compounds; about 5,800 (36%) were called active. Another 23% or so got no clear call; they are omitted. The list shows a part of the results. Values without a mark were called inactive. Calls follow the shape of the dose curve; as a rule, active = well fitted curve in the direction sought with a large enough effect; inconclusive = small, poorly fitted or top-dose-only effect, or effect the other way; inactive = no such curve, though single readings can be large or run the other way.

Target: Cytochrome P450 2C19 (Homo sapiens) (UniProt P33261)
Sequence (P33261 whole entry, looked up): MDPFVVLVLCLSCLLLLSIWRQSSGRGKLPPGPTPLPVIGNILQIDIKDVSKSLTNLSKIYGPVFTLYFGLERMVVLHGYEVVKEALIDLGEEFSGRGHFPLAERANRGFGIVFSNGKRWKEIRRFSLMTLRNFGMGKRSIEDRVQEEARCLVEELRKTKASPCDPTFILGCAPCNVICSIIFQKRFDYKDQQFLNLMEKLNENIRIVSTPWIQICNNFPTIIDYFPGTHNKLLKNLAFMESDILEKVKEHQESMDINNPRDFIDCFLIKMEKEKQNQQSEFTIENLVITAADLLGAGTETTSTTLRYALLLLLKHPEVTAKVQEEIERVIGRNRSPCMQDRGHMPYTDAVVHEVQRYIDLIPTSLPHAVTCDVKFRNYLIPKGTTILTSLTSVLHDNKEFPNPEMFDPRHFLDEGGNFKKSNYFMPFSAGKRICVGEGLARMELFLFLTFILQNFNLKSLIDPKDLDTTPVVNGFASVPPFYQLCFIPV
Assay: Cytochrome panel assay with activity outcomes
Conditions: recombinant CYP, pro-luciferin dealkylation, luminescence, p450-cyp2c19; series mostly up to 57.1 µM; activity, negative = inhibition: at the top concentration
% is scaled to controls: 0 for no effect and ±100 for the full control effect.

SMILES	AC50	activity, negative = inhibition
CC(C)c1ccc(CN(C(=O)C2COc3ccccc3O2)C2CCS(=O)(=O)C2)cc1 (stereo not given)	10 µM (active)	
O=[N+]([O-])c1c(NCCO)cc(Sc2nc3ccccc3s2)c2nonc12	2.51 µM (active)	
Oc1ccc(C2Nc3cccc4cccc(c34)N2)c(O)c1	5.62 µM (active)	
CCOC(=O)Nc1ccc(C(=O)Oc2ccccc2)c(O)c1	3.55 µM (active)	
COc1ccccc1CN1CC[C@@]2(CCCN(S(=O)(=O)c3ccccc3)C2)C1		-26.9%
COc1ccc(-c2ccc(C(=S)N3CCN(C(C)=O)CC3)o2)cc1	15.8 µM (active)	
CCc1ccc(C(C(=O)NCc2ccc(OC)cc2)N(CCOC)C(=O)Cc2cccs2)cc1 (stereo not given)	5.62 µM (active)	
COC(=O)C1(CC(C)C)C=C2C(=C(c3ccccc3)C(=O)C2C)CN1 (stereo not given)	39.8 µM (active)	
Cc1ccc(SCc2nnc(NC(=O)c3ccccc3)s2)cc1		-23.4%
CCOc1ccc(N=C2NC(=O)C(CC(=O)O)S2)cc1 (stereo not given)		-16.7%
O=C(O)Cc1ccc(NC(=O)C2CCCCC2C(=O)O)cc1 (stereo not given)		-12.8%
Cc1nn(C(=O)c2cccnc2)c(C)c1Sc1ccc(Br)cc1	0.631 µM (active)	
COc1cc(C(=O)OCC(=O)Nc2cc(C)on2)cc(OC)c1OC		-28.1%
C/C(=N\NC(=O)c1ccncc1)c1ccc2ccccc2c1O	0.501 µM (active)	
O=S(=O)(NCc1cn2ccsc2n1)c1ccc(Oc2ccccc2)cc1	10 µM (active)	
CC(C)CN1CCCC2(CCN(C(=O)c3csnn3)CC2)C1		-12.1%
CCn1c(C)nc2cc(C(=O)NNS(=O)(=O)c3ccccc3F)ccc21		-12.6%
CC(C)(CC(=O)N1CCN(c2ccc(Cl)cc2)CC1)CC1=NS(=O)(=O)c2ccccc2N1	7.94 µM (active)	
O=P(O)(CCP(=O)(O)c1ccccc1)c1ccccc1		2.23% [at 11.4 µM]
COc1ccc(Cc2nnc(NC(=O)c3cccc([N+](=O)[O-])c3C)s2)cc1		10.2%

SMILES	AC50	activity, negative = inhibition
CCN1CCN(CC(=O)N2c3ccccc3CC2C)CC1 (stereo not given)		-27.5%
Cc1nc2cnc(N3CCN(C)CC3)nc2n(Cc2cccs2)c1=O		-6.25%
COc1ccc2[nH]cc(CCNc3ncncc3-c3c(C)noc3C)c2c1	3.16 µM (active)	
COC(=O)[C@@]1(Cc2ccc(F)cc2)[C@H]2c3cc(C(=O)N(C)C)n(Cc4ccc(C)c(F)c4F)c3C[C@H]2CN1C(=O)c1ccccc1	15.8 µM (active)	
N#Cc1c(-c2ccccc2)nc2n(c1=O)CCS2	15.8 µM (active)	
CC(C)(C)n1nc(-c2ccc(Cl)cc2)c2c(N)ncnc21	2 µM (active)	
O=C1c2ccccc2-c2n[nH]c3cccc1c23		27.5%
COc1ccccc1N1CCN(CCn2c(=O)[nH]c3c([nH]c4ccccc43)c2=O)CC1		-6.76%
O=C(NCc1ccc(F)cc1)C(c1ccncc1)N(C(=O)c1csnn1)C1CC1 (stereo not given)	3.55 µM (active)	
O/N=C/c1cc(Cl)ccc1OCc1cccc2ccccc12	1.58 µM (active)	
Cc1ccc2nc(SCc3nc4c(cnn4-c4ccccc4)c(=O)[nH]3)[nH]c2c1	4.47 µM (active)	
COCCNc1ncnc2ccc(-c3ccccc3C(F)(F)F)cc12	6.31 µM (active)	
COc1ccc(-c2cc(=O)c3c(O)cc(O)cc3o2)cc1	1 µM (active)	
O=C(Oc1ccccc1)N1CCC2(CCCN(c3ccccn3)C2)CC1	7.94 µM (active)	
O=C(O)CSCCc1ccccc1		6.64% [at 11.4 µM]
CN(Cc1ccco1)c1ncnc2ccc(-c3ccccc3C#N)cc12	1.26 µM (active)	
COc1ccc(CN(C(=O)Cc2cccs2)C(C(=O)NC2CCCC2)c2ccncc2)cc1 (stereo not given)	1.78 µM (active)	
CCCC[C@@H]1C[C@H]1C(NC(=O)c1ccco1)c1ccccc1 (stereo not given in full)	1.26 µM (active)	
Cc1nnsc1SC(C)C(=O)O (stereo not given)		-14.3%
COc1ccccc1N1CCN(C[C@@H]2CN3C(=O)N(C)c4ccccc4C3=N2)CC1		-22.8%

SMILES	AC50	activity, negative = inhibition
O=C(c1cc(C(F)(F)F)cc(C(F)(F)F)c1)N1CCC2(CC1)CCN(c1ccccn1)CC2		-32.3%
COc1ccc2c(c1)CCc1sc(NC(=O)c3ccc(C)cc3)nc1-2	3.55 µM (active)	
CC(C)NC(=O)N1CCCC2(CCN(C(=O)c3cccn3C)CC2)C1		-5.61%
CN1C(=O)/C(=N\OC(=O)c2cccc3ccccc23)c2ccccc21	8.91 µM (active)	
CCCCOC(OCCCC)[C@H](O)CSc1ccc2ccccc2c1	3.16 µM (active)	
O=S(=O)(O)c1ccc(N=Nc2ccccc2)cc1		6.93% [at 11.4 µM]
O=C(O)[C@H](CCc1ccccc1)N1C(=O)c2ccccc2C1=O		-17.1% [at 11.4 µM]
COc1cccc(CNCCNC(=O)c2nonc2N)c1	15.8 µM (active)	
C[N+](C)(C)/N=C\c1ccc(O)c(O)c1		12.7% [at 11.4 µM]
O=c1c(-c2ccc(O)cc2)coc2cc(O)ccc12	10 µM (active)	
CS[C@@H](CC(=O)O)C(=O)O		17.7% [at 11.4 µM]
c1ccc(C[n+]2cccc(-c3cc4ccccc4[nH]3)c2)cc1		22.1% [at 11.4 µM]
Cc1ccc(CSc2nc3c(c(SCC(=O)O)n2)CCCC3)cc1		-21.9%
CN1CC[C@@]2(CCCN(C(=O)c3cccc(F)c3)C2)C1		-21.2%
C=CCn1c(=O)c(C(=O)NCCN(CC)CC)c(O)c2ccccc21		-15.7%
O=C(O)c1ccccc1Nc1ccccc1		-23.6%
COc1ccc(C(=O)NCC(c2ccc(F)cc2)N2CCOCC2)cc1S(=O)(=O)N1CCCC1 (stereo not given)	6.31 µM (active)	
O=C(O)[C@@H]1CS[C@@]2(CCCN(Cc3ccccc3)C2)N1		7.34% [at 11.4 µM]
O=c1[nH]c(SCc2c(Cl)c(Cl)c(Cl)c(Cl)c2Cl)nc(=S)[nH]1		-28.6% [at 11.4 µM]
CCCC(=O)N1c2ccccc2C(N(C(C)=O)c2ccccc2)CC1C (stereo not given)	15.8 µM (active)	
